Assay results from PubChem BioAssay AID1159580 (chemical genetic matrix, 2015).
In all, about 5,500 compounds went through this assay and about 2,000 (36%) were called active. Inconclusive results (about 18%) are left out. Cut-off read from the data, not from the text of the source: active = normalized growth mostly below about 0.91 (no sharp cut-off); inconclusive = no clear call, values can overlap the other calls; inactive = mostly above about 0.92. Some of the results follow.

Assay: chemical genetic growth profiling, strain panel (AID 1159580);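 note: tested at 20 µM; growth read once vehicle control cultures reached saturation at 30 °C; 1 = growth at the plate median or of vehicle wells; lower values mean less growth of the strain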
Conditions: growth OD

Measured: normalized growth

Nc1c2ccccc2nc2ccccc12 (tested in a mixture with another compound)
active: S. cerevisiae deletion strains, locus YKL009W, strain mrt4, active compounds read low 0.811 | S. cerevisiae deletion strains, locus YKL085W, strain MDH1 (second series), active compounds read low 0.899 | S. cerevisiae deletion strains, locus YKL085W, strain MDH1, active compounds read low 0.899 | S. cerevisiae deletion strains, locus YKL160W, strain elf1, active compounds read low 0.597 | S. cerevisiae deletion strains, locus YKL190W, strain CNB1, active compounds read low 0.717 | S. cerevisiae deletion strains, locus YKR001C, strain vps1, active compounds read low 0.292 | S. cerevisiae deletion strains, locus YLL001W, strain dnm1, active compounds read low 0.603 | S. cerevisiae deletion strains, locus YLL026W, active compounds read low 0.707 | S. cerevisiae deletion strains, locus YLL041C, strain sdh2, active compounds read low 0.897 | S. cerevisiae deletion strains, locus YLR027C, strain aat2, active compounds read low 0.604 | S. cerevisiae deletion strains, locus YLR039C, strain RIC1, active compounds read low 0.601 | S. cerevisiae deletion strains, locus YLR058C, strain SHM2, active compounds read low 0.538 | S. cerevisiae deletion strains, locus YLR113W, strain HOG1, active compounds read low 0.506 | S. cerevisiae deletion strains, locus YLR221C, strain rsa3, active compounds read low 0.634 | S. cerevisiae deletion strains, locus YLR258W, strain gsy2, active compounds read low 0.603 | S. cerevisiae deletion strains, locus YLR262C, strain YPT6 (second series), active compounds read low 0.573 | S. cerevisiae deletion strains, locus YLR262C, strain YPT6, active compounds read low 0.604 | S. cerevisiae deletion strains, locus YLR268W, strain sec22, active compounds read low 0.622 | S. cerevisiae deletion strains, locus YLR320W, strain mms22, active compounds read low 0.507 | S. cerevisiae deletion strains, locus YLR330W, strain CHS5, active compounds read low 0.826 | S. cerevisiae deletion strains, locus YLR342W, strain FKS1 (second series), active compounds read low 0.662 | S. cerevisiae deletion strains, locus YLR370C, strain arc18, active compounds read low 0.803 | S. cerevisiae deletion strains, locus YLR418C, strain cdc73, active compounds read low 0.723 | S. cerevisiae deletion strains, locus YML016C, strain PPZ1, active compounds read low 0.714 | S. cerevisiae deletion strains, locus YML032C, strain rad52, active compounds read low 0.37 | S. cerevisiae deletion strains, locus YML120C, strain ndi1, active compounds read low 0.439 | S. cerevisiae deletion strains, locus YML124C, strain tub3, active compounds read low 0.84 | S. cerevisiae deletion strains, locus YMR058W, strain fet3, active compounds read low 0.69 | S. cerevisiae deletion strains, locus YMR078C, strain ctf18, active compounds read low 0.642 | S. cerevisiae deletion strains, locus YMR129W, active compounds read low 0.844 | S. cerevisiae deletion strains, locus YMR205C, strain PFK2, active compounds read low 0.669 | S. cerevisiae deletion strains, locus YMR223W, strain ubp8, active compounds read low 0.579 | S. cerevisiae deletion strains, locus YMR263W, strain SAP30, active compounds read low 0.746 | S. cerevisiae deletion strains, locus YNL067W, strain RPL9B, active compounds read low 0.477 | S. cerevisiae deletion strains, locus YNL128W, strain TEP1, active compounds read low 0.76 | S. cerevisiae deletion strains, locus YNL153C, strain GIM3, active compounds read low 0.701 | S. cerevisiae deletion strains, locus YNL183C, strain NPR1, active compounds read low 0.483 | S. cerevisiae deletion strains, locus YNL209W, strain ssb2, active compounds read low 0.729 | S. cerevisiae deletion strains, locus YNL233W, strain BNI4, active compounds read low 0.707 | S. cerevisiae deletion strains, locus YNL248C, strain rpa49, active compounds read low 0.599 | S. cerevisiae deletion strains, locus YNL250W, strain rad50, active compounds read low 0.782 | S. cerevisiae deletion strains, locus YNL271C, strain bni1, active compounds read low 0.891 | S. cerevisiae deletion strains, locus YNL298W, strain CLA4, active compounds read low 0.858 | S. cerevisiae deletion strains, locus YNL307C, strain MCK1, active compounds read low 0.439 | S. cerevisiae deletion strains, locus YNL322C, strain KRE1, active compounds read low 0.771 | S. cerevisiae deletion strains, locus YNR049C, strain mso1, active compounds read low 0.899 | S. cerevisiae deletion strains, locus YNR052C, strain pop2, active compounds read low 0.732 | S. cerevisiae deletion strains, locus YOL006C, strain TOP1, active compounds read low 0.475 | S. cerevisiae deletion strains, locus YOL012C, strain htz1 2.2 [resistant] | S. cerevisiae deletion strains, locus YOL147C, strain pex11, active compounds read low 0.832 | S. cerevisiae deletion strains, locus YOR001W, strain rrp6, active compounds read low 0.508 | S. cerevisiae deletion strains, locus YOR061W, strain CKA2, active compounds read low 0.744 | S. cerevisiae deletion strains, locus YOR069W, strain VPS5, active compounds read low 0.825 | S. cerevisiae deletion strains, locus YOR070C, strain gyp1, active compounds read low 0.732 | S. cerevisiae deletion strains, locus YOR080W, strain dia2, active compounds read low 0.816 | S. cerevisiae deletion strains, locus YOR083W, strain WHI5, active compounds read low 0.56 | S. cerevisiae deletion strains, locus YOR106W, strain vam3, active compounds read low 0.529 | S. cerevisiae deletion strains, locus YOR136W, strain idh2, active compounds read low 0.866 | S. cerevisiae deletion strains, locus YOR144C, strain elg1, active compounds read low 0.766 | S. cerevisiae deletion strains, locus YOR184W, strain ser1, active compounds read low 0.535 | S. cerevisiae deletion strains, locus YOR231W, strain MKK1, active compounds read low 0.41 | S. cerevisiae deletion strains, locus YOR265W, strain rbl2, active compounds read low 0.851 | S. cerevisiae deletion strains, locus YOR270C, strain vph1, active compounds read low 0.577 | S. cerevisiae deletion strains, locus YOR290C, strain snf2, active compounds read low 0.379 | S. cerevisiae deletion strains, locus YPL051W, strain arl3, active compounds read low 0.628 | S. cerevisiae deletion strains, locus YPL055C, strain LGE1, active compounds read low 0.572 | S. cerevisiae deletion strains, locus YPL078C, strain atp4, active compounds read low 0.727 | S. cerevisiae deletion strains, locus YPL106C, strain sse1, active compounds read low 0.779 | S. cerevisiae deletion strains, locus YPL240C, strain hsp82, active compounds read low 0.618 | S. cerevisiae deletion strains, locus YPL256C, strain CLN2, active compounds read low 0.499 | S. cerevisiae deletion strains, locus YPR119W, strain clb2, active compounds read low 0.85 | S. cerevisiae deletion strains, locus YPR167C, strain met16, active compounds read low 0.699 | S. cerevisiae deletion strains, strain wtn01, active compounds read low 0.549 | S. cerevisiae strains, strain wild type, active compounds read low 0.698
inactive: S. cerevisiae deletion strains, locus YKL068W, active compounds read low 0.969 | S. cerevisiae deletion strains, locus YKR026C, strain gcn3, active compounds read low 0.957 | S. cerevisiae deletion strains, locus YKR091W, strain srl3, active compounds read low 0.95 | S. cerevisiae deletion strains, locus YLR102C, strain apc9, active compounds read low 0.943 | S. cerevisiae deletion strains, locus YLR342W, strain FKS1, active compounds read low 0.945 | S. cerevisiae deletion strains, locus YLR357W, strain rsc2, active compounds read low 1.11 | S. cerevisiae deletion strains, locus YLR371W, strain rom2, active compounds read low 0.98 | S. cerevisiae deletion strains, locus YLR384C, strain iki3, active compounds read low 0.932 | S. cerevisiae deletion strains, locus YMR125W, strain sto1, active compounds read low 0.963 | S. cerevisiae deletion strains, locus YMR231W, strain pep5, active compounds read low 0.94 | S. cerevisiae deletion strains, locus YMR307W, strain GAS1, active compounds read low 0.806 | S. cerevisiae deletion strains, locus YNL071W, strain lat1, active compounds read low 0.958 | S. cerevisiae deletion strains, locus YNL322C, strain KRE1 (second series), active compounds read low 0.981 | S. cerevisiae deletion strains, locus YOR316C, strain cot1, active compounds read low 0.938 | S. cerevisiae deletion strains, locus YPL241C, strain CIN2, active compounds read low 0.935 | S. cerevisiae deletion strains, locus YPR141C, strain kar3, active compounds read low 1 | S. cerevisiae deletion strains, locus YPR163C, strain tif3, active compounds read low 0.964
